# Reference: paper PMC10726135, “HNF4α isoforms regulate the circadian balance between carbohydrate and lipid metabolism in the liver”
# Over roughly 18,000 sequences, “log2 normalized intensity” has its median near 0.39; the highest 2% begin near 6.6. Shown is part of a subset that was picked to be rich in the highest values.
# Molecular target: T1, HNF4alpha2 (COS-7 nuclear extract) (Homo sapiens, UniProt P41235 1-474)
# T1 sequence: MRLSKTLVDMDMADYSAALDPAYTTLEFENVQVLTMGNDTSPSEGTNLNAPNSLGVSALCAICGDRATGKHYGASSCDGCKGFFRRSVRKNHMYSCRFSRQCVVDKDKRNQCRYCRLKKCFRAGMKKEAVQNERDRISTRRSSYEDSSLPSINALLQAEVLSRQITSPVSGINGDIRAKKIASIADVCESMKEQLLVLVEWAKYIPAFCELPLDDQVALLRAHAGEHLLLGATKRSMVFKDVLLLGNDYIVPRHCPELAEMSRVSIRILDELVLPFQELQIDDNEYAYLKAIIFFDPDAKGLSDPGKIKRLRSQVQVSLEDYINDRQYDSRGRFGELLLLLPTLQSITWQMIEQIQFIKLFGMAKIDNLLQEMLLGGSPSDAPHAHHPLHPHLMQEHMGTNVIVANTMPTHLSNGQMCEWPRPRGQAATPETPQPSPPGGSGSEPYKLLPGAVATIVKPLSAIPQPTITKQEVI
# Assay: protein-binding microarray; COS-7 nuclear extract on double-stranded Agilent 4x180k PBM; binding buffer, salt, pH and temperature not given in the material; high values mean tight binding
# Conditions: chain copies: 2; label: 3' end of strand 1 on the slide; dsDNA, one strand shown
# Procedure, shortened: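 Double-stranded oligonucleotides of ~60 nt, representing ~44,000 test sequences in quadruplicate, made up a custom Agilent SurePrint G3 4x180k array. Nuclear extracts from COS-7 cells transiently transfected by CaPO4 with a human HNF4α isoform expression vector were applied, and bound HNF4α was imaged at 2-µm resolution on an Agilent G2565CA scanner. Binding signal refers to the background-corrected, normalized gProcessedSignal output of Agilent software.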
row,Sequence,binding signal [log2 normalized intensity]
1,ATCTAAGCTGGACTTTGAACTTCATGTGTGGCCTAGGGAGATTAGAGTATCGGTCGA,7.91
2,TTAGCTATCAGTGTTGACCTCTGGACCTCAGCCTAGGGAGATTAGAGTATCGGTCGA,6.97
3,GAGCTTTTACCTCAAATAAAGGTCAGAGTCGCCTAGGGAGATTAGAGTATCGGTCGA,1.79
4,CTTCAAGTCAGTTGCATGCAACCTTTGTCCGCCTAGGGAGATTAGAGTATCGGTCGA,5.67
5,CTGGGAAGATTAAGGAAGGAAGGTGCTTATGCCTAGGGAGATTAGAGTATCGGTCGA,-0.85
6,CTGCCAAATATTGGGCAATGCTAGGTCTTTGCCTAGGGAGATTAGAGTATCGGTCGA,-0.788
7,CAGAGCTGTCGTCCCAGGGCAAAGGTCACCGCCTAGGGAGATTAGAGTATCGGTCGA,7.59
8,TCTGTGTGTATGTGTGTGTACACATTGATAGCCTAGGGAGATTAGAGTATCGGTCGA,2.42
9,TCCTGGAACTCTGACCTTTGCCCCCAGCCTGCCTAGGGAGATTAGAGTATCGGTCGA,9.67
10,ATCGCCCTTTGAGGAGGCCTTTCCTGACCCGCCTAGGGAGATTAGAGTATCGGTCGA,2.78
11,ATCTCCAAACGAGACTTTGGACTTTGGACTGCCTAGGGAGATTAGAGTATCGGTCGA,11.8
12,ACACAGTACTTTGTACATGGGAATAGACATGCCTAGGGAGATTAGAGTATCGGTCGA,0.863
13,TTAACAAGCATTTTGTTCCCATTGATCATTGCCTAGGGAGATTAGAGTATCGGTCGA,1.23
14,ATTTTTCCCTTTGATATTTATCAAGATGAAGCCTAGGGAGATTAGAGTATCGGTCGA,0.736
15,CACTCTGGTGCCCTCTGAGTGTTTGACCTTGCCTAGGGAGATTAGAGTATCGGTCGA,5.15
16,CCCTTTGGCCTTTCTAATTATTTACAGGGAGCCTAGGGAGATTAGAGTATCGGTCGA,0.82
17,AGAGCAATCATGGGCCCACAGATGATCAAAGCCTAGGGAGATTAGAGTATCGGTCGA,-0.805
18,TCAGATATCTGAATGTACCTTTGAAACCTAGCCTAGGGAGATTAGAGTATCGGTCGA,2.87
19,GAGTCTGTTGTCTAACATTTTTGACCTTCAGCCTAGGGAGATTAGAGTATCGGTCGA,4.09
20,ATGGACTTTGAAGGAGATTCCTGTGTCAGCGCCTAGGGAGATTAGAGTATCGGTCGA,0.984
21,TTTCCCTGGTCGACCTCCCCGTCACCCTCCGCCTAGGGAGATTAGAGTATCGGTCGA,4.15
22,GGTTGCCCTAGTGACTCTAGGAACCTTTCTGCCTAGGGAGATTAGAGTATCGGTCGA,-0.0376

row,Sequence,binding signal [log2 normalized intensity]
1,GCAATGTGGACTTTGTCCTGTGGGCTGTAAGCCTAGGGAGATTAGAGTATCGGTCGA,7.35
2,AGAGCTCAGAAGCCACCAGTGCAAATATAAGCCTAGGGAGATTAGAGTATCGGTCGA,-0.972
3,GTGAGGCATCTGGACCATTGCTGACCTTGCGCCTAGGGAGATTAGAGTATCGGTCGA,3.01
4,ATATGAAAGAGCCATGGACTGCTGACCTTTGCCTAGGGAGATTAGAGTATCGGTCGA,6.32
5,GTTATGAGTCTGTTGTCTAACATTTTTGACGCCTAGGGAGATTAGAGTATCGGTCGA,0.629
6,GGTCAAAGAGCAATCATCAAGGTGGTTTCAGCCTAGGGAGATTAGAGTATCGGTCGA,1.71
7,GGAATGTCTGACCAACCTGTCCAAAGGTCAGCCTAGGGAGATTAGAGTATCGGTCGA,7.66
8,AGATTTGAATATGTACATGGACTTTGAACCGCCTAGGGAGATTAGAGTATCGGTCGA,10.3
9,TTGCATAGGCATTGTCTTGAAAGATAAAGTGCCTAGGGAGATTAGAGTATCGGTCGA,0.627
10,AGAACCTGCCCATGACCTTTGGACTGTGACGCCTAGGGAGATTAGAGTATCGGTCGA,9.54
11,ACTTTGAGGTGTTCTCTGGGGTTAGCCAAAGCCTAGGGAGATTAGAGTATCGGTCGA,1.59
12,GTCCAAGATGGCAATGTTCCTGCTCTGTCAGCCTAGGGAGATTAGAGTATCGGTCGA,-0.996
13,TAAACTTTTGATTGCTTAGGCTCTTGTTATGCCTAGGGAGATTAGAGTATCGGTCGA,-0.703
14,ATAATTCAGTTTCATTGCACTTTGCCCTCTGCCTAGGGAGATTAGAGTATCGGTCGA,8.65
15,CCACTTTGAATCAGGAGAGCATCTGAGTGTGCCTAGGGAGATTAGAGTATCGGTCGA,1.15
16,CCCAGGTCCAGCCTTTGGGCAGGGGCATCCGCCTAGGGAGATTAGAGTATCGGTCGA,-0.72
17,TCAGTTTGGCTCTTATGTCCCTCCTGACCTGCCTAGGGAGATTAGAGTATCGGTCGA,3.25
18,CCTTTGAGGAGGCCTTTCCTGACCCCTCCTGCCTAGGGAGATTAGAGTATCGGTCGA,4.34
19,TCATTTCAGCCTTAACTCAAAAGGCCAAAGGCCTAGGGAGATTAGAGTATCGGTCGA,-0.978
20,GAACTGAAAGAGACCTTTGACATCACCTAAGCCTAGGGAGATTAGAGTATCGGTCGA,2.04
21,TTGCACCAGTTTCTCAACAGACCCCTGAATGCCTAGGGAGATTAGAGTATCGGTCGA,2.27
